Source: PubChem
In the library only some 8.8% were active in any assay of this set; here they are far more common.
HPGD inh: HPGD (human) dehydrogenase inhibition; purified HPGD, NADH fluorescence kinetic, PGE2 substrate; AID 894; Potency, µM, for the others: at the highest dose activity change, negative = inhibition, usual class: inhibitors; 150,000 compounds, 4.3% hits; P15428; active = well fitted inhibition curve with a large enough effect, not every such curve was filed as active; inconclusive = small, poorly fitted or top-dose-only effect, or another doubt; inactive = no such curve, though single readings can be large or run the other way; note: % is set by controls: 0 for no effect and ±100 for the full control effect
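20 nM HPGD preincubated 15 min at room temperature with compound in 50 mM Tris-HCl pH 8, 0.01% Tween 20. Started with 1 mM NAD+ and 30 uM prostaglandin E2; NADH fluorescence (360/450 nm) read 5 times over 30-s intervals, last minus first.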
HTT cytoprotect: cytoprotection in Huntington HTT-Q103 PC12 cell model. PC12 HTT-Q103 induced, cytoprotection, ATP luminescence, 40 h. Potency, µM (doses to about 56.4 µM), without a hit: cytoprotection (ATP increase), most hits filed as activators. 230,000 compounds, 0.14% hits. AID 1471; note: % of control where 0% means no effect; nearly all actives have a fitted effect of over 45% in size
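Cells were plated at 1500 per well in phenol red-free DMEM with 5% equine and 5% calf serum. Tebufenozide (100 nM final) and compounds were added, then ATPlite reagent, and luminescence was read.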
HTT aggregate: inhibitors of mutant huntingtin aggregate formation in PC12 cells | AID 1688 | 220,000 compounds, 1.1% hits | PC12 HttQ103-GFP aggregates, Acumen cytometry, 40 h | Potency, µM (series often up to 46.1 µM), inactives show top-dose activity change, negative = inhibition, usual class: inhibitors; note: % is set by controls: 0 for no effect and ±100 for the full control effect; nearly all actives have a fitted effect of over 60% in size
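Multiplexed with ATP-based cell death, this channel scores GFP aggregates in PC12 cells expressing inducible HTTex1-Q103-GFP. Induction used 100 nM tebufenozide; compounds were tested in concentration series.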
ALDH1A1 block: blocks purified human ALDH1A1 activity; P00352; Purified ALDH1A1, NADH fluorescence, propionaldehyde substrate; Potency, µM (highest dose often 75.3 µM), without a hit: top-dose activity, negative = inhibition, most hits filed as inhibitors; 220,000 compounds, 7.3% hits; active = well fitted inhibition curve with a large enough effect, not every such curve was filed as active; inconclusive = small, poorly fitted or top-dose-only effect, or another doubt; inactive = no such curve, though single readings can be large or run the other way;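 note: plate controls were no enzyme wells and a reference inhibitor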
Target sequence (P00352 whole entry, looked up): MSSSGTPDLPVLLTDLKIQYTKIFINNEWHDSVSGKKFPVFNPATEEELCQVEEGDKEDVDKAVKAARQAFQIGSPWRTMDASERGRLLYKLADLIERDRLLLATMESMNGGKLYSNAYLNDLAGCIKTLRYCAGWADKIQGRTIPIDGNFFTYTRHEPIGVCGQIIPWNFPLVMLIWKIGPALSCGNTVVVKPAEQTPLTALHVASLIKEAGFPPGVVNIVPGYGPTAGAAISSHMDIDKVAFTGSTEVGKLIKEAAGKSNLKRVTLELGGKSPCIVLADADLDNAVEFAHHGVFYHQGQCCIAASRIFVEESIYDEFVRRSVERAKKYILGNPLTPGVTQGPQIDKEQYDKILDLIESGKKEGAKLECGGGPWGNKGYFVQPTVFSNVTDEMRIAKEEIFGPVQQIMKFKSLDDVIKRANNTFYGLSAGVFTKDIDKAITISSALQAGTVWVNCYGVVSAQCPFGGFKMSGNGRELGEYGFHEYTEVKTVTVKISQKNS
LMNA splice mod: LMNA splicing modulation; 200,000 compounds, 0.01% hits; Potency, µM (highest dose often 46.1 µM), inactives show top-dose ratio change, negative = inhibition, hits mostly inhibitors; AID 1487; HeLa LMNA splicing GFP/RFP minigene ratio, 48 h; active = well fitted inhibition curve with a large enough effect in the signal ratio, with a control signal flat, not every such curve was filed as active; inconclusive = small, poorly fitted or top-dose-only effect, or effect the other way, or a change in a side signal; the % refers to the signal ratio; note: % is set by controls: 0 for no effect and ±100 for the full control effect
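S3 HeLa stable clones carrying a lamin A-EGFP splicing minigene plus DsRed2 were seeded at 600 cells/well in Opti-MEM with 2% FBS, pin-dosed and incubated 48 h at 37°C. Acumen cytometry (488 nm) gave the GFP/RFP total-intensity ratio.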
Numbers without * were called inactive; ? = inconclusive; / = no result given; [ ] = another dose, or the depositor's remark. Unless noted, calls come from the whole dose curve; as a rule, active = well fitted curve in the direction sought with a large enough effect; inconclusive = small, poorly fitted or top-dose-only effect, or another doubt; inactive = no such curve, though single readings can be large; an effect the other way counts as inactive or inconclusive. Potency is the fitted concentration of half-maximal effect.

SMILES	HPGD inh	HTT cytoprotect	HTT aggregate	ALDH1A1 block	LMNA splice mod
COc1ccc(C)cc1NC(=O)c1ccc2nc(Cc3ccccc3)oc2c1	/	/	/	/	-22%[46 µM]
CN(C)CCN1C(=O)CC[C@]2(C)C1=CC[C@@H]1[C@@H]2CC[C@]2(C)[C@H]1CC[C@]2(C)O	-11%	12%[10 µM]	/	5%[13.5 µM]	/
COc1ccccc1CNC(=O)Nc1cccs1	22µM*	-8%	-4%	?	7%
Cc1ccccc1CN1C(=O)C2(c3ccccc31)N(c1ccccc1)C(=O)CS2(=O)=O (stereo not given)	/	/	/	/	3%[46 µM]
N#CCCCSc1nnnn1-c1cccc(Cl)c1	-16%	22%	-16%	-7%	5%
O=c1c(-c2nn[nH]n2)coc2ccc(Cl)cc12	/	-23%	7%[9.22 µM]	7%	-4%[9.22 µM]
O=c1c(Cl)c(Cl)cnn1-c1ccccc1	-12%	-96%[10 µM]	?	13µM*	-27%
C=CC1=C2C=C(C3CC3)N(c3ccc(OC)cc3)C=C2C(=O)C(C)(OC(=O)c2ccco2)C1=O (stereo not given)	-8%	-15%[10 µM]	/	10%[13.5 µM]	-12%[9.22 µM]
COc1ccc(C2NC(=S)NC(C)=C2C(=O)Nc2ccccn2)cc1 (stereo not given)	/	6%[10 µM]	-3%[9.22 µM]	14µM*	16%[46 µM]
C(=C\c1ccccc1)/CNCC1CCCO1 (stereo not given)	/	-14%	-11%	25µM*	/
CCOc1ccc(-n2c(SCc3ccc([N+](=O)[O-])cc3)nnc2-c2ccccc2)cc1	-17%	10%[10 µM]	20µM*	9%	?
Cc1ccc(/C=C/c2onc(C)c2S(=O)(=O)N2CCC(C(=O)Nc3ccc(OC(F)(F)F)cc3)CC2)cc1	/	/	/	/	-5%[46 µM]
COc1ccc(OC)c(S(=O)(=O)Nc2ccc(O)c3ccccc23)c1	3.2µM*	-26%[10 µM]	18µM*	3.5µM*	?
Cc1ccc(/C=C(/C#N)C(=O)NC(C)c2ccccc2)o1 (stereo not given)	-20%	-7%[10 µM]	14%	14µM*	2%
COC(=O)c1ccc(C2/C(=C(/O)c3ccc(OC)cc3)C(=O)C(=O)N2c2cc(C)on2)cc1 (stereo not given)	?	-30%	30%	13µM*	0%
O=c1cnc2cnc(Oc3cccc(Cl)c3)nc2n1CCc1ccccc1	/	-33%	/	?	14%
COCCNc1nc2c(c(=O)n(C)c(=O)n2C)n1Cc1cccc(C)c1	1%	-12%[10 µM]	16µM*	2%	?
O=C(Nc1ccc(N2CCOCC2)c(Cl)c1)c1ccccc1F	16µM*	-33%	27%	?	4%
CCOC(=O)C1=C(c2ccccc2)NC(=O)NC1c1ccc(OCC#N)c(OC)c1 (stereo not given)	-11%	-6%[10 µM]	10%	?	-2%
CCN1/C(=C\c2ccc3cc(C)ccc3[n+]2CC)Sc2cc(C)c(C)cc21	/	-76%	0.89µM*	?	-15%[46 µM]
CCOC(=O)c1cccc(Nc2cc(C)nc(C)n2)c1	/	/	/	/	2%[46 µM]
O=C(O)CSCC(=O)c1ccccc1	-24%	-10%	5%	14µM*	6%
CCn1c(O)c(N=N)c2ccccc21	/	-2%[10 µM]	-11%	-4%	4%[46 µM]
CCOc1ccc(C(=O)NN2C(=O)C3C4C=CC(O4)C3C2=O)cc1 (stereo not given)	8%	0%	10%	13µM*	7%
CC12C=C(/C=C/c3ccc(F)cc3)C(C)(C1)C(c1ccc(F)cc1)CC2=O (stereo not given)	/	7%[10 µM]	/	-1%[13.5 µM]	/
SMILES	HPGD inh	HTT cytoprotect	HTT aggregate	ALDH1A1 block	LMNA splice mod
Cc1ccc(N/N=C/c2ccc3c(c2)OCCO3)cc1Cl	?	3%[10 µM]	4%	13µM*	-9%
CC(=O)Nc1c(I)c(C(=O)O)c(I)c(N(C)C(C)=O)c1I	/	2%	9%	/	/
COC(=O)c1ccc(C(=S)N2CCOCC2)cc1	28µM*	-16%[0.074 µM]	29%	10µM*	0%
Cc1ccc(CNC(=O)c2ccc3c(=O)n(CCCN4CCCC4=O)c(=S)[nH]c3c2)cc1	-26%	-12%[10 µM]	1%	?	9%
CCC1=C2CC[C@H]3C(=O)NC(=O)[C@H]3[C@H]2[C@@]2(C)C(=NCC(=O)OC)OC(=O)N2C1=O	-7%	-26%	/	-3%	/
COc1ccc(N2C(=O)C(=O)/C(=C(/O)c3ccc(C)cc3)C2c2cccnc2)cc1 (stereo not given)	-15%	-2%[10 µM]	-16%	7.9µM*	-11%
